Source: the antibiotic and cytotoxicity screens of Wong et al. (2023)
The whole screen tested about 39,000 compounds, of which about 3,300 (8.5%) were called active. The sample as a whole holds a higher share of actives than the screen did.

test system: HepG2; experiment: cytotoxicity call (relative viability < 0.9); details: 10 µM

Row | SMILES | cytotoxicity call
1 | Cc1ccc(S(=O)(=O)N(C)C[C@@H]2OCCCC[C@H](C)Oc3ccc(NC(=O)Nc4ccc(C(F)(F)F)cc4)cc3C(=O)N([C@@H](C)CO)C[C@@H]2C)cc1 | inactive
2 | COCC(=O)N(C)C[C@H]1Oc2cc(C#CC(C)(C)O)ccc2S(=O)(=O)N([C@H](C)CO)C[C@@H]1C | inactive
3 | C[C@H]1CN([C@@H](C)CO)C(=O)c2cc(C#CCN(C)C)cnc2O[C@@H]1CN(C)Cc1ccc(C(=O)O)cc1 | inactive
4 | COc1cc2c(N3CCN(C(=O)Nc4ccc(OC(C)C)cc4)CC3)ncnc2cc1OCCCN1CCCCC1 | inactive
5 | NC(=O)NCC#Cc1ccc2c(c1)[C@]1(C(=O)N2)[C@H](c2ccc(OCCO)cc2)N2[C@H](c3ccccc3)[C@H](c3ccccc3)OC(=O)[C@H]2[C@@H]1C(=O)N1CCCCCCC1 | inactive
6 | C[C@H]1CN([C@@H](C)CO)C(=O)c2cc(NC(=O)Nc3ccc4c(c3)OCO4)ccc2O[C@@H]1CN(C)Cc1ccc(Oc2ccccc2)cc1 | active
7 | Nc1c2ccccc2nc2ccccc12 | active
8 | C[C@@H]1CN([C@H](C)CO)C(=O)Cc2cc(NC(=O)Cn3cnnn3)ccc2O[C@H]1CN(C)S(=O)(=O)c1ccc(F)cc1 | inactive
9 | COc1cc(O)c2c(=O)c(OC)c(-c3ccc(OC)c(OC)c3)oc2c1 | inactive
10 | CC(C)(C)S(=O)N1Cc2cc(C(=O)Nc3ccc(-c4ccccc4)cc3)nc(-c3cccc(C#CCC4CCCC4)c3)c2[C@@H]1CCO (some centres undefined) | inactive
11 | C[C@@H]1CN([C@@H](C)CO)C(=O)c2cc(NS(=O)(=O)c3cccs3)ccc2O[C@@H](C)CCCCO[C@@H]1CN(C)C(=O)Nc1cccc2ccccc12 | inactive
12 | Cc1ccc(NC(=O)Nc2cc(C(F)(F)F)ccc2F)cc1Nc1ccc2c(c1)NC(=O)/C2=C\c1ccc[nH]1 | active
13 | C[C@@H]1CN([C@H](C)CO)C(=O)c2cccc(NC(=O)c3cnccn3)c2O[C@@H]1CN(C)S(=O)(=O)c1cccs1 | inactive
14 | NCc1cnc2ccccc2c1 | inactive
15 | CN(C)CCCNC(=O)C[C@H]1C=C[C@H](NS(=O)(=O)c2ccccc2)[C@H](CO)O1 | inactive
16 | COc1ccc(CN(C)C[C@@H]2OCCCC[C@H](C)Oc3ccc(NC(=O)Nc4c(C)noc4C)cc3C(=O)N([C@H](C)CO)C[C@H]2C)cc1 | inactive
17 | COc1ccc(NC(=O)N(C)C[C@@H]2Oc3ccc(NC(=O)CCCN(C)C)cc3C(=O)N([C@@H](C)CO)C[C@H]2C)cc1 | inactive
18 | CCOc1ccc(Cc2nccc3cc(OCC)c(OCC)cc23)cc1OCC.Cl | active
19 | C[C@H](CO)N1C[C@H](C)[C@@H](CN(C)Cc2ccc(Cl)c(Cl)c2)Oc2ccc(NC(=O)Nc3ccccc3)cc2CC1=O | inactive
20 | Cc1noc(C)c1S(=O)(=O)N(C)C[C@@H]1Oc2ccc(N(C)C)cc2CC(=O)N([C@@H](C)CO)C[C@H]1C | inactive
21 | CNC(=O)C(=O)NC[C@H]1OCCN1S(=O)(=O)c1ccccc1 | inactive
22 | C[C@@H]1CN([C@H](C)CO)C(=O)c2cc(NC(=O)Cc3ccccc3)ccc2O[C@@H](C)CCCCO[C@@H]1CN(C)C(=O)CCC(F)(F)F | inactive

Row | SMILES | cytotoxicity call
23 | C[C@@H]1CN([C@H](C)CO)C(=O)c2cc(NC(=O)Nc3cccc4ccccc34)ccc2O[C@H]1CN(C)C(=O)Nc1ccc(F)cc1 | inactive
24 | C[C@H](CO)N1C[C@H](C)[C@H](CN(C)CC2CCCCC2)Oc2ccc(NC(=O)CCCCCC(=O)Nc3ccccc3N)cc2C1=O | active
25 | C[C@H](CO)N1C[C@H](C)[C@H](CN(C)C(=O)Nc2ccccc2)OCCCC[C@H](C)Oc2ccc(NS(=O)(=O)c3cccs3)cc2C1=O | inactive
26 | C[C@H]1CN([C@@H](C)CO)C(=O)c2cc(NS(=O)(=O)c3ccc(F)cc3)ccc2O[C@H]1CN(C)Cc1ccc(Cl)c(Cl)c1 | inactive
27 | O=C(CCCN1CCN(c2ccccn2)CC1)c1ccc(F)cc1 | inactive
28 | C[C@@H]1CN([C@H](C)CO)C(=O)c2cc(NC(=O)Nc3ccccc3)ccc2O[C@@H](C)CCCCO[C@H]1CN(C)Cc1ccc(C(F)(F)F)cc1 | active
29 | O=c1c(O)c(-c2ccccc2)oc2ccccc12 | inactive
30 | Cc1ccc(S(=O)(=O)Nc2ccc3c(c2)C(=O)N([C@@H](C)CO)C[C@@H](C)[C@@H](CN(C)CC2CCCCC2)OCCCC[C@@H](C)O3)cc1 | active
31 | COc1ccc2c(c1)c(-c1ccccc1)nn2-c1ccc(C)cc1 | inactive
32 | CC(C)=CCCC(C)(O)C1CC=C(C)CC1 (centres undefined) | active
33 | COc1ccc2c3c(n(c2c1)C)[C@H](CO)N(C[C@]13CN(C1)C(=O)c1ccncc1)C(=O)C1CCCCC1 | inactive
34 | COc1ccccc1C#Cc1cnc2c(c1)C(=O)N([C@H](C)CO)C[C@@H](C)[C@@H](CN(C)C(=O)CC1CC1)O2 | inactive
35 | O=C1c2ccccc2[C@](Cc2ccccc2I)(C(=O)NCc2ccccc2)[C@H](c2ccc(CO)cc2)N1C1CCCCC1 | inactive
36 | C[C@H](CO)N1C[C@H](C)[C@H](CN(C)S(=O)(=O)c2ccccc2)Oc2c(NS(C)(=O)=O)cccc2C1=O | inactive
37 | C=CCC[C@@H](Cc1ccc(F)cc1)C(=O)O[C@@H](CNC(=O)[C@@H](CC=C)CC(=O)N(CCO)Cc1ccccc1)c1ccccc1 | active
38 | COc1ccc(NC(=O)Nc2ccc3c(c2)C(=O)N([C@H](C)CO)C[C@@H](C)[C@H](CN(C)Cc2ccc(C(F)(F)F)cc2)OCCCC[C@@H](C)O3)cc1 | active
39 | COCCOC(=O)N1C(=O)[C@@]2(c3cc(C#Cc4ccc(OC)cc4)ccc31)[C@H](c1ccc(OCCO)cc1)N1[C@H](c3ccccc3)[C@H](c3ccccc3)OC(=O)[C@H]1[C@@H]2C(N)=O | inactive
40 | NS(=O)(=O)c1ccc(O)c([N+](=O)[O-])c1 | inactive
41 | Cc1noc(C)c1S(=O)(=O)Nc1ccc2c(c1)C(=O)N([C@H](C)CO)C[C@H](C)[C@@H](CN(C)Cc1ccc(C(=O)O)cc1)O2 | inactive
42 | CC(C)NC(=O)N[C@H]1C=C[C@H](CC(=O)NCCCN(C)C)O[C@H]1CO | inactive
43 | COc1ccc(CN(C)C[C@@H]2Oc3c(NC(=O)c4ccc(-c5nccs5)cc4)cccc3C(=O)N([C@H](C)CO)C[C@H]2C)cc1 | active
44 | Nc1ccc(Cl)nn1 | inactive

Row | SMILES | cytotoxicity call
45 | C[C@@H]1CCCCO[C@@H](CN(C)CC2CC2)[C@@H](C)CN([C@H](C)CO)C(=O)c2cc(NC(=O)Nc3ccc(F)cc3)ccc2O1 | inactive
46 | O=C(Nc1cccc2cccnc12)[C@@H]1[C@H](c2ccc(-c3ccccc3)cc2)CC(=O)N1C(=O)OCc1ccccc1 | inactive
47 | COc1ccc(S(=O)(=O)Nc2ccc3c(c2)C(=O)N([C@@H](C)CO)C[C@H](C)[C@@H](CN(C)Cc2ccccc2)OCCCC[C@@H](C)O3)cc1 | inactive
48 | Cc1noc(C)c1S(=O)(=O)Nc1ccc2c(c1)C(=O)N([C@H](C)CO)C[C@@H](C)[C@H](CN(C)C(=O)Nc1ccc(C(F)(F)F)cc1)OCCCC[C@@H](C)O2 | active
49 | COc1ccc(CN(C)C[C@H]2OCCCC[C@H](C)Oc3ccc(NC(=O)NC(C)C)cc3C(=O)N([C@@H](C)CO)C[C@@H]2C)cc1 | inactive
50 | C[C@@H]1CN([C@@H](C)CO)C(=O)c2cccc(NS(=O)(=O)c3cccs3)c2O[C@H]1CN(C)S(=O)(=O)c1ccc(F)cc1 | inactive
51 | COc1ccc(NC(=O)N(C)C[C@@H]2OCCCC[C@H](C)Oc3ccc(NS(=O)(=O)c4ccccc4)cc3C(=O)N([C@H](C)CO)C[C@H]2C)cc1 | inactive
52 | C[C@@H]1CCCCO[C@H](CN(C)S(=O)(=O)c2ccccc2)[C@@H](C)CN([C@@H](C)CO)C(=O)c2cc(NC(=O)CCC(F)(F)F)ccc2O1 | inactive
53 | NS(=O)(=O)c1ccc(NC(=O)C2CC2)cc1 | active
54 | C[C@H]1CCCCO[C@H](CN(C)Cc2ccc(C(=O)O)cc2)[C@@H](C)CN([C@@H](C)CO)C(=O)c2cc(NC(=O)Cc3ccccc3)ccc2O1 | inactive
55 | CCC(=C(c1ccccc1)c1ccc(OCCN(C)C)cc1)c1ccccc1.O=C(O)CC(O)(CC(=O)O)C(=O)O | inactive
56 | CC(C)Cc1ccc(C(C)C(=O)O)cc1 (centres undefined) | inactive
57 | Cc1ncc([N+](=O)[O-])n1CCO | inactive
58 | COc1cc(NC(=O)CCN2CCC(OC(=O)Nc3ccccc3-c3ccccc3)CC2)c(Cl)cc1CNC[C@H](O)c1ccc(O)c2nc(O)ccc12 | active
59 | Cc1ccc(S(=O)(=O)Nc2cccc3c2O[C@@H](CN(C)Cc2ccc(Cl)c(Cl)c2)[C@@H](C)CN([C@H](C)CO)C3=O)cc1 | inactive
60 | C[C@@H]1CCCCO[C@@H](CN(C)C(=O)C2CCCCC2)[C@H](C)CN([C@@H](C)CO)C(=O)c2cc(NS(=O)(=O)c3ccccc3)ccc2O1 | active
61 | C[C@H](CO)N1C[C@H](C)[C@@H](CN(C)C(=O)Nc2ccc(C(F)(F)F)cc2)Oc2c(NC(=O)c3nc4ccccc4s3)cccc2C1=O | inactive
62 | CC(C)N1C[C@H](C)[C@@H](CN(C)Cc2ccc(Oc3ccccc3)cc2)Oc2c(cccc2-c2nn[nH]n2)C1=O | inactive
63 | C[C@H](CO)N1C[C@H](C)[C@H](CN(C)Cc2ccccc2)Oc2ccc(NC(=O)CCCCCC(=O)Nc3ccccc3N)cc2C1=O | inactive
64 | CC(C)NC(=O)Nc1ccc2c(c1)CC(=O)N([C@@H](C)CO)C[C@H](C)[C@@H](CN(C)Cc1ccc(C(=O)O)cc1)O2 | inactive
